# In PubChem BioAssay AID2567 (National Center for Advancing Translational Sciences (NCATS), 2010):
# Records with an inconclusive call do not appear. Unmarked numbers belong to inactive results. The source made the active and inactive calls. The call rests on the fitted dose curve; in most records, active means well fitted antagonist curve with a large enough effect in the main read-out, with a control signal flat; inconclusive means small, poorly fitted or top-dose-only effect; inactive means no such curve, though single readings can be large or run the other way.
# Target: Neuropeptide S receptor (Homo sapiens) (UniProt Q6W5P4)
# Test: Confirmation Concentration-Response Assay for Antagonists of the Neuropeptide S Receptor: Calcium Signal Transduction, SAR for Probe
# Details: CHO-NPSR cells, NPS-induced calcium fluorescence, FDSS; series mostly up to 19.3 µM; activity change, negative = inhibition: at the top concentration
# In short: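 Calcium flux was measured by kinetic fluorescence in dye-loaded CHO-NPSR cells, first after compound addition (210 s), then after NPS challenge (60 nM in stimulation reagent, 140 s). Hill-equation fitting gave AC50.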
# Neuropeptide S receptor (Homo sapiens), sequence (Q6W5P4 whole entry, looked up): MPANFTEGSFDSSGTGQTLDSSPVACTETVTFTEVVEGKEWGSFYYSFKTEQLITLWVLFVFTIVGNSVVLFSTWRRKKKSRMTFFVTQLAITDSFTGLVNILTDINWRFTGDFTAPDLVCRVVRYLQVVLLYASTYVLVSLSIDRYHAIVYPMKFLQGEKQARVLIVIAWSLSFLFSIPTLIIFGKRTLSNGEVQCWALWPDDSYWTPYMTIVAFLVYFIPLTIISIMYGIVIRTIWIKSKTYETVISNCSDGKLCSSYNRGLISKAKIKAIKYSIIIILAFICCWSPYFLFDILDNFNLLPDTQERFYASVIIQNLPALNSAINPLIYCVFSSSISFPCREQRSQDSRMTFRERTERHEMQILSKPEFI
SMILES,"activity change, negative = inhibition",Potency
COc1ccc(C2c3c(nc(CCc4ccccc4)[nH]c3=O)Oc3ccc4ccccc4c32)cc1OC (stereo not given),-61.9% [at 50.9 µM],
Cc1cc(C)n(-c2nc(NC(C)C)nc(NC(C)C)n2)n1,29%,
COc1cccc(C2c3c(ncn(-c4ccc5c(c4)OCO5)c3=N)Oc3ccc4ccccc4c32)c1 (stereo not given),,552 nM (active)
CCOC(=O)c1ccc(-n2cnc3c(c2=N)C(c2cccc(OC)c2)c2c(ccc4ccccc24)O3)cc1 (stereo not given),,2760 nM (active)
Cc1c(P(=S)(c2ccccc2)c2ccccc2)c2ccccc2n1C(=O)Cc1ccccc1,-9.71% [at 50.9 µM],
CC1(C)Cc2c(c(N3CCOCC3)nc3sc4c(NCC5CCCO5)nnnc4c23)CS1 (stereo not given),-40.4%,
COc1ccc(C2c3c(nc(Cc4ccccc4)[nH]c3=O)Oc3ccc4ccccc4c32)cc1OC (stereo not given),12.3% [at 50.9 µM],
COc1ccc(C2c3c(ncn(CCCc4ccccc4)c3=N)Oc3ccc4ccccc4c32)cc1OC (stereo not given),-76.1% [at 50.9 µM],
Cc1c(P(=S)(c2ccccc2)c2ccccc2)c2ccccc2n1CCCc1ccccc1,-2.39% [at 50.9 µM],
CN(C)C(=O)Oc1cccc([N+](C)(C)C)c1,20.5%,
CN(C)C(=S)N=Nc1[nH]c2ccccc2c1O,15.4%,
COc1cccc(C2c3c(ncn(-c4ccccc4OC)c3=N)Oc3ccc4ccccc4c32)c1 (stereo not given),,1100 nM (active)
COc1cccc(C2c3c(ncn(-c4ccccc4SC)c3=N)Oc3ccc4ccccc4c32)c1 (stereo not given),,438 nM (active)
COC(=O)c1ccc(C(=O)OC)c(NC(=O)CSc2cccc[n+]2[O-])c1,17.1%,
COc1ccc(C2c3c(N)nc(CCCc4ccccc4)nc3Oc3ccc4ccccc4c32)cc1OC (stereo not given),-53.4% [at 50.9 µM],
